Measurements: ChEMBL document CHEMBL2218924, “A broad activity screen in support of a chemogenomic map for kinase signalling research and drug discovery” (Biochem J, 2013)

How the values were obtained:
[1] = target: T1, Protein kinase C zeta type (Homo sapiens) (UniProt Q05513); conditions: at 1 µM
T1 sequence (whole entry): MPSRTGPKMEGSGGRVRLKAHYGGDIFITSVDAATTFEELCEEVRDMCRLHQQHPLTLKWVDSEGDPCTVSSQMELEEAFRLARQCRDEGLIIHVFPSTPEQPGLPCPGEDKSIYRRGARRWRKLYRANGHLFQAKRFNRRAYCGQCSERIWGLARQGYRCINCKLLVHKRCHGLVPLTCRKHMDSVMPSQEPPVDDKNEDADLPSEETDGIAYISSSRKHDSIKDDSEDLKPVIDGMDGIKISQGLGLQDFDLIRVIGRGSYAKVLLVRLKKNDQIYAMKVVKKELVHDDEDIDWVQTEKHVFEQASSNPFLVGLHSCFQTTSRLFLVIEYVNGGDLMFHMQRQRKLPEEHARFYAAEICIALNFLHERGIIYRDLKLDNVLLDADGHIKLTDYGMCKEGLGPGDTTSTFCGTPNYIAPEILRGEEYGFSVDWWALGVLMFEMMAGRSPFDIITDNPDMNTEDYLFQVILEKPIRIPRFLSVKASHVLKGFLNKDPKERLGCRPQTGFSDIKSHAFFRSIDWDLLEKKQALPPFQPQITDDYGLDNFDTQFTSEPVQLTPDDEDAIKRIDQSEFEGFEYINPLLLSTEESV

[2] = target: T2, Mitogen-activated protein kinase kinase kinase 5 (Homo sapiens) (UniProt Q99683); conditions: at 10 µM
T2 sequence (whole entry): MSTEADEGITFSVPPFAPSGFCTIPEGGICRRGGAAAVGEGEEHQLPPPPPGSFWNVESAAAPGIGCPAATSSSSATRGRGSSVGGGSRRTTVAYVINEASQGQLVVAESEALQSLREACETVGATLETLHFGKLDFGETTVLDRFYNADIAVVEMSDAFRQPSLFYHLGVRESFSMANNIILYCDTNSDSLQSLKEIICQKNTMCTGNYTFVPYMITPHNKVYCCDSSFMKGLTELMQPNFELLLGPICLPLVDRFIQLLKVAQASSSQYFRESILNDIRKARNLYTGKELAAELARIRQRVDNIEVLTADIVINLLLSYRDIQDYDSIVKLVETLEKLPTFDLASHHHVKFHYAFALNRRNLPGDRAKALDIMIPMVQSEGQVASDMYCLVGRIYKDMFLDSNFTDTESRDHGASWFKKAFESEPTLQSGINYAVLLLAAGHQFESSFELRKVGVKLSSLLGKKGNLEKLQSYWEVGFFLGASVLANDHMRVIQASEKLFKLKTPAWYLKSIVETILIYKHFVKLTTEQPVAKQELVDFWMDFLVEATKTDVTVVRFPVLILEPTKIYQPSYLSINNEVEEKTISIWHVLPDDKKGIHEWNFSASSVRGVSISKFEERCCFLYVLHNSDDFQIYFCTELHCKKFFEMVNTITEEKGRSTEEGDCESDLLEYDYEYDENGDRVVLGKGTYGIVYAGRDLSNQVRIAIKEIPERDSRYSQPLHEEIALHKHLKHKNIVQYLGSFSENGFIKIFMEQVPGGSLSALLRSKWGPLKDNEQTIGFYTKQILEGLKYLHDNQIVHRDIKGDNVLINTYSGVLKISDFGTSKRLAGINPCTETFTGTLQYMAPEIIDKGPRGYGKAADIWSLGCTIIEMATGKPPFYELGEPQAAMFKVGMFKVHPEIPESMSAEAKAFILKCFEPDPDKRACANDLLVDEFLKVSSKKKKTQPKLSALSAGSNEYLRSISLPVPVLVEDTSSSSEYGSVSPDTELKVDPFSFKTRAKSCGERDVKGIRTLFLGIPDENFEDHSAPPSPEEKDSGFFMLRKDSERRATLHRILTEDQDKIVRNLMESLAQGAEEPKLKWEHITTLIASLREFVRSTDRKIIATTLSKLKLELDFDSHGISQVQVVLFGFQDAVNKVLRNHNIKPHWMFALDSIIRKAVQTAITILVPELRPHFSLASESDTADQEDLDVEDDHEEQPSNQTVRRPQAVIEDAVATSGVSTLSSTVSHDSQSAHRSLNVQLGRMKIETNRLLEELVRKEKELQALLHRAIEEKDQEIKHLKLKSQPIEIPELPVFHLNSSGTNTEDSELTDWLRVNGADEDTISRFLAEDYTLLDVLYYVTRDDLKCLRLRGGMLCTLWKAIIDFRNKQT

[3] = target: Tyrosine-protein kinase ABL1 (Homo sapiens) (UniProt P00519); conditions: at 1 µM
Tyrosine-protein kinase ABL1 (Homo sapiens), sequence (P00519 whole entry): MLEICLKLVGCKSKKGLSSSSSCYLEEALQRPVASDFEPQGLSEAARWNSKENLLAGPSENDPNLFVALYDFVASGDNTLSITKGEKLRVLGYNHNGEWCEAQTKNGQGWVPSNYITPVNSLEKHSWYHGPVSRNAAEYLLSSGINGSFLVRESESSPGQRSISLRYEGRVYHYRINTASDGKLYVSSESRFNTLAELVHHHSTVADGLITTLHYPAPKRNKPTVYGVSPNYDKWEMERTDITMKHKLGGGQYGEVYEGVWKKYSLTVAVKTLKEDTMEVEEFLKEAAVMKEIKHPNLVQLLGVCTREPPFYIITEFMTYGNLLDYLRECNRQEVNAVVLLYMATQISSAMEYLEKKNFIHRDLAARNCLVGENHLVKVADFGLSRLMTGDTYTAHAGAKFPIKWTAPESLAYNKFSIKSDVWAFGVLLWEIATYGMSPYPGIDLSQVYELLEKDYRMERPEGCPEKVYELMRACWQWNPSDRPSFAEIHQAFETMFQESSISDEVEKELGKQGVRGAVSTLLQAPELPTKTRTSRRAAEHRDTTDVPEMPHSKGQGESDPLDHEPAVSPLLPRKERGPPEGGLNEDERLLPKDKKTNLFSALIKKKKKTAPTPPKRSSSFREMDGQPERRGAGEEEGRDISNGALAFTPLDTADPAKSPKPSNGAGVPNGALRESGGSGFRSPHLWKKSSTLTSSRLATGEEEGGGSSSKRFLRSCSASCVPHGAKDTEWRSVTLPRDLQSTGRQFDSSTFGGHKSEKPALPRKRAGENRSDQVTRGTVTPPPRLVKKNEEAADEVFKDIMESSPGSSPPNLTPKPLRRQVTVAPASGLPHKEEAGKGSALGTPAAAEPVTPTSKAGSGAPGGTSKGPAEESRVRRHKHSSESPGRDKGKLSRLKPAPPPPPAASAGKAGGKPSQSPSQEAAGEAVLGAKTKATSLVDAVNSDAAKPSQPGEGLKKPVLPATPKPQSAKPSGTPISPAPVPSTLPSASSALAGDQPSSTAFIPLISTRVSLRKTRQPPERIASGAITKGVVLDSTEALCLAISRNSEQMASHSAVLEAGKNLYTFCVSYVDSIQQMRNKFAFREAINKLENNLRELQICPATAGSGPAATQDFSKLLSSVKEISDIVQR

[4] = target: Tyrosine-protein kinase ABL1 (Homo sapiens) (UniProt P00519); conditions: at 10 µM
[5] = target: Tyrosine-protein kinase ABL2 (Homo sapiens) (UniProt P42684); conditions: at 1 µM
Tyrosine-protein kinase ABL2 (Homo sapiens), sequence (P42684 whole entry): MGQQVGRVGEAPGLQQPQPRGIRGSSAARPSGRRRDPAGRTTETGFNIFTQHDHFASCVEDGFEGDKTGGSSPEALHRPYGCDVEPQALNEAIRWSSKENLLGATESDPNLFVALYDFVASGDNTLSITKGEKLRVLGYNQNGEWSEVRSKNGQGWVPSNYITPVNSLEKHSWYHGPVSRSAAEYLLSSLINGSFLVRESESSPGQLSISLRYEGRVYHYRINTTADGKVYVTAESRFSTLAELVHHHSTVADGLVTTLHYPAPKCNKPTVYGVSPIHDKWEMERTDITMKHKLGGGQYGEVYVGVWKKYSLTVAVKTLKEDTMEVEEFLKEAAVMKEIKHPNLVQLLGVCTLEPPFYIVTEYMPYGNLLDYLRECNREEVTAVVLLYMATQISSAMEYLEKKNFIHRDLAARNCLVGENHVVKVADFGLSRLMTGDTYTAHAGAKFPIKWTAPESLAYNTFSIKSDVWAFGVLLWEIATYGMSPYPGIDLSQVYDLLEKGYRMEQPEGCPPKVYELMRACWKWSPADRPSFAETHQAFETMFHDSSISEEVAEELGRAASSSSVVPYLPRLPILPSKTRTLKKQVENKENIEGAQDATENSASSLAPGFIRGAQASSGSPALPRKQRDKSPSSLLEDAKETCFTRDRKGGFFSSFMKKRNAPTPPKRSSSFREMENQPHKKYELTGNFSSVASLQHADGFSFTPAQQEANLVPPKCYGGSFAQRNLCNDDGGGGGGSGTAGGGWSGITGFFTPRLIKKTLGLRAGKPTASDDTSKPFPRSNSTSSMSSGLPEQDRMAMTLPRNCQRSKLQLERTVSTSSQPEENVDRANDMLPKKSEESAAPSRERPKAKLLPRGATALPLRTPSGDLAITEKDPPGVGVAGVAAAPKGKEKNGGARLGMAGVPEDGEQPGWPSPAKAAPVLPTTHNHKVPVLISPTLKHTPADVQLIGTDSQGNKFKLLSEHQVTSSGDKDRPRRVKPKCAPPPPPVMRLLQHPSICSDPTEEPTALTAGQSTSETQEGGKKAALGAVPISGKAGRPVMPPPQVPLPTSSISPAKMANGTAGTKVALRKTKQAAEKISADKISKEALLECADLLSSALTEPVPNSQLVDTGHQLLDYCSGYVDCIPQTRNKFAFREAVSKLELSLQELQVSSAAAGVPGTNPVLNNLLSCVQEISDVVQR

[6] = target: Tyrosine-protein kinase ABL2 (Homo sapiens) (UniProt P42684); conditions: at 10 µM
[7] = target: T3, Aurora kinase A (Homo sapiens) (UniProt O14965); conditions: at 1 µM
T3 sequence (whole entry): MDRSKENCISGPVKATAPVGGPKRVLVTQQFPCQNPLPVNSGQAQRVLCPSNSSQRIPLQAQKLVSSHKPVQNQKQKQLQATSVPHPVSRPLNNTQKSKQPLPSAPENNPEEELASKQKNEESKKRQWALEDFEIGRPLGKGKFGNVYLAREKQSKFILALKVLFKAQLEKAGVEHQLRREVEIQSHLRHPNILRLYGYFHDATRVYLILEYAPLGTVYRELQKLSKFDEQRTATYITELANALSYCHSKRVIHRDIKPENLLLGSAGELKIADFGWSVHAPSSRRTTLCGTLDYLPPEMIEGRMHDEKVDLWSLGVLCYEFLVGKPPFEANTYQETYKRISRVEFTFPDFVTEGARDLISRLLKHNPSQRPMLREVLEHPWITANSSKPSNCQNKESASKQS

[8] = target: T3, Aurora kinase A (Homo sapiens); conditions: at 10 µM
[9] = target: Aurora kinase B (Homo sapiens) (UniProt Q96GD4); conditions: at 1 µM
Aurora kinase B (Homo sapiens), sequence (Q96GD4 whole entry): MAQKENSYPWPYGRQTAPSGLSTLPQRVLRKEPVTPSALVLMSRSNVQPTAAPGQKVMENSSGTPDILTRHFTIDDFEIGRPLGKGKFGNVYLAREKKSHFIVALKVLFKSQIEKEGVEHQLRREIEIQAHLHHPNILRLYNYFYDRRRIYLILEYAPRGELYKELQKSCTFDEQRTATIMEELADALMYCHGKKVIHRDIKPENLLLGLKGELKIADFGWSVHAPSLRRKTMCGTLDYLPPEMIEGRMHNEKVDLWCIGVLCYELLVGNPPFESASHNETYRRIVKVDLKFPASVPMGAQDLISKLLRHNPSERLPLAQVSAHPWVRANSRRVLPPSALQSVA

[10] = target: Aurora kinase B (Homo sapiens) (UniProt Q96GD4); conditions: at 10 µM

SMILES	residual activity [1]	residual activity [2] [%]	residual activity [3] [%]	residual activity [4] [%]	residual activity [5] [%]	residual activity [6] [%]	residual activity [7] [%]	residual activity [8] [%]	residual activity [9] [%]	residual activity [10] [%]
Nc1nc(Nc2ccc(S(N)(=O)=O)cc2)nn1C(=S)Nc1c(F)cccc1F	75% (inactive)	-1	-5	-5	-2	-2	1	10	0	0
Cc1nc(-c2ccccc2)c(-c2ccncc2)o1	113% (inactive)	85	26	33	62	45	122	86	44	25
Cc1nc2cc3nc(-c4cccs4)cnc3cc2n1C	99% (inactive)	112	90	52	95	83	88	69	80	16
O=C1Nc2ccc(Br)cc2/C1=C\c1cc2c([nH]1)CCCC2	103% (inactive)	81	105	75					18	8
O=C(Nc1cccc(Nc2nccc(Nc3cccc(C(F)(F)F)c3)n2)c1)C1CC1	98% (inactive)	90	68	76	46	44			1	2
CCC(=O)Nc1ccc2ncnc(Nc3cccc(Br)c3)c2c1	116% (inactive)	108	90	89	96	72	73	127	101	67
c1ccc(-c2n[nH]cc2-c2ccnc3ccccc23)nc1	108% (inactive)	105	69	14	64	18	99	103	75	51
O=[N+]([O-])c1ccc(-c2nc(-c3ccc(F)cc3)c(-c3ccncc3)[nH]2)cc1	113% (inactive)	100	95	95	82	46	103	109	114	90
CC(C)n1cnc2/c(=N/c3cccc(Cl)c3)nc(NCCO)[nH]c21	100% (inactive)	86	73	25	52	10	88	47	13	3
CO[C@@H]1[C@H](N(C)C(=O)c2ccccc2)C[C@H]2O[C@]1(C)n1c3ccccc3c3c4c(c5c6ccccc6n2c5c31)C(=O)NC4	101% (inactive)	75	89		77	45	-3	-2	1	3
CNc1cc2c(Nc3cccc(Br)c3)ncnc2cn1	99% (inactive)	112	85	87	93	79	60	71	43	10
Cc1cncc2cccc(S(=O)(=O)N3CCCN(C(=O)CN)C[C@H]3C)c12	88% (inactive)	87	88			92	64	36	6	3
O=C1Nc2cc(Br)ccc2/C1=C1/Nc2ccccc2/C1=N\O	103% (inactive)	86		6	16	2	31	25	3	-1
COc1cc2ncnc(N3CCN(C(=O)Nc4ccc(Oc5ccccc5)cc4)CC3)c2cc1OC	113% (inactive)	67			110	118	51	48	15	7
N#CCCc1ccc2c(c1)-c1[nH]c3ccc([N+](=O)[O-])cc3c1CC(=O)N2	69% (inactive)		31	13	48	17	61	37	8	1
O=c1c2ccccc2[nH]c(=S)n1CCN1CCC(=C(c2ccc(F)cc2)c2ccc(F)cc2)CC1	101% (inactive)	116	86	124	93	74	119	108	95	115
Oc1ccc(Nc2nc(-c3ccc(Cl)cc3)cs2)cc1	115% (inactive)	105	94	75	101	72	115	122	124	71
COc1ccc(S(=O)(=O)N(CCO)c2ccccc2CN(C)C/C=C/c2ccc(Cl)cc2)cc1	111% (inactive)	90	92	118	116	87	122	127	90	95

SMILES	residual activity [1]	residual activity [2] [%]	residual activity [3] [%]	residual activity [4] [%]	residual activity [5] [%]	residual activity [6] [%]	residual activity [7] [%]	residual activity [8] [%]	residual activity [9] [%]	residual activity [10] [%]
CC(C)n1cnc2c(NCc3ccccc3)nc(NCCCO)nc21	98% (inactive)	102	96	81	93	89	109	114	99	85
CC(=O)c1ccc(N2CCOCC2)cc1O	107% (inactive)	95			110	102	109	100	100	95
N#CC(C#N)=C(N)/C(C#N)=C/c1ccc(O)cc1		93	87	78			83	85	81	62
O=C(O)c1ccc2c3c1cccc3c(=O)n1c3ccccc3nc21	112% (inactive)	72	101	80	91	74	72	16	64	18
Cc1cc(Nc2nc(-c3ccccc3)nc3ccccc23)n[nH]1	110% (inactive)	100	54		33	3	1	0	-2	0
Cc1cccc(-c2[nH]c(C(C)(C)C)nc2-c2ccc3c(c2)OCO3)n1		88	96	102		97	93		106	95
COc1cc2ncnc(Nc3ccc(NC(=O)c4ccccc4)cc3)c2cc1OC	110% (inactive)	100	101	81		93	18	12	2	0
CN(C)CCCn1cc(C2=C(c3c[nH]c4ccccc34)C(=O)NC2=O)c2ccccc21	72% (inactive)	108	108	108	90	76	100	80	31	7
O=C(Nc1cccc(Nc2cc(Nc3cccc(C(F)(F)F)c3)ncn2)c1)C1CC1	101% (inactive)	104	84	104	92	90	95	82	68	30
COc1cc2ncnc(Nc3ccc(O)c(Br)c3)c2cc1OC	96% (inactive)	82	64	13	76	22	49	26	43	2
Oc1ccc(-c2nc(-c3ccc(F)cc3)c(-c3ccncc3)[nH]2)cc1	113% (inactive)	80	98	95	78	41	105	89	69	58
Cc1ccc(S(=O)(=O)/C=C/C#N)cc1	102% (inactive)	115	104	97	91	97	118	103	105	88
O=C1NC(=O)/C(=C/c2ccc3c(c2)OC(F)(F)O3)S1	97% (inactive)	97	103	79	94	98	90	57	74	64
COc1cc2ncc(-c3ccccc3)nc2cc1OC		77	96	83	99	84	83	98	83	50
Nc1cccc(-c2cc3c(Oc4cccc(O)c4)ncnc3[nH]2)c1		95	-6	-5	-3	-2	28	1	9	0
CC(=O)O/N=C1\C(=C2\C(=O)Nc3cc(Br)ccc32)Nc2ccccc21	108% (inactive)	94	60	7	31	4	41	17	19	6
COc1ccc(C(=O)Nc2sc3c(c2C(N)=O)CCCC3)cc1OC	96% (inactive)	109	87	86	126	101	93	96	69	46
Oc1n[nH]c2nnc(-c3c(-c4ccccc4)nn4ccccc34)cc12	107% (inactive)	105	81		95	64	104	93	5	2
